Data: PubChem BioAssay (Tox21)
Records with an inconclusive call do not appear. Activity calls are given as the source filed them. Unless noted, the call rests on the fitted dose curve; in most records, active means well fitted curve in the direction sought with a large enough effect in the repeat runs; inconclusive means weak or mixed curves; inactive means no such curve, though single readings can be large; an effect the other way counts as inactive or inconclusive.

Key:
[1] = qHTS assay to identify small molecule agonists of the vitamin D receptor (VDR) signaling pathway - cell viability counter screen (AID 743224); further: series mostly up to about 63 µM; nearly all actives have a fitted effect of over 50% in size
How it was run: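 VDR-bla cells were preincubated 4 h at 37C/5% CO2, then exposed to compounds for 16 h. After the 2 h room-temperature bla FRET read, CellTiter-Glo was added to the same wells and luminescence read after 30 min.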

[2] = qHTS assay to identify small molecule agonists of the NFkB signaling pathway (AID 1159509; active means well fitted curve in the direction sought with a large enough effect in the signal ratio in the repeat runs, not every such curve was filed as active; the % refers to the signal ratio; further: series mostly up to about 61 µM)
How it was run: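 ME-180 NFkB-bla, 2,000 cells/well, overnight plating; cpd pinned in DMSO, 5 h 37 C; B/G FRET substrate 1.5 h RT; ex 405, em 460/530 nm.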

[3] = qHTS assay to identify small molecule agonists of the NFkB signaling pathway - cell viability counter screen (AID 1159515; calls by dose curve; further: series mostly up to about 61 µM; nearly all actives have a fitted effect of over 55% in size)
How it was run: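 NFkB-bla ME-180 cells, 2,000/well, were plated overnight at 37 C, 5% CO2, then exposed to compounds in DMSO for 5 hr. After the bla FRET read, CellTiter-Glo was added to the same wells; luminescence was read after 30 min at room temperature.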

[4] = qHTS assay to identify small molecule agonists of the endoplasmic reticulum stress response signaling pathway (AID 1159516; active means well fitted activation curve with a large enough effect in the signal ratio in the repeat runs, not every such curve was filed as active; the % refers to the signal ratio)
How it was run: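 CellSensor ESRE-bla HeLa cells, carrying a beta-lactamase reporter driven by the ER stress response element, were plated overnight and exposed to compounds for 5 hr at 37 C. Reporter activity was read as FRET substrate fluorescence after 2 hr at room temperature.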

[5] = qHTS assay to identify small molecule agonists of the endoplasmic reticulum stress response signaling pathway - cell viability counter screen (AID 1159517; calls by dose curve; further: series mostly up to about 61 µM; nearly all actives have a fitted effect of over 50% in size)
How it was run: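 CellTiter-Glo was added to wells already read for beta-lactamase FRET, and luminescence was recorded 30 min later. Cells: ESRE-bla HeLa, 1,500 per well, compound exposure 5 hr at 37 C.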

[6] = qHTS assay to identify small molecule antagonists of the retinoid-related orphan receptor gamma (ROR-gamma) signaling pathway - cell viability counter screen (AID 1159520); further: nearly all actives have a fitted effect of over 50% in size
How it was run: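 Tet-on ROR gamma CHO cells (1,000/well) were plated 4 hr, given compounds in DMSO for 2 hr at 37 C, then induced with 1 uM final doxycycline for 16 hr. Viability was read as ATP by CellTiter-Glo luminescence after 30 min.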

[7] = qHTS assay to identify small molecule agonists of the AP-1 signaling pathway - cell viability counter screen (AID 1159525; calls by dose curve; further: nearly all actives have a fitted effect of over 55% in size)
How it was run: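 ME-180 AP-1-bla, 2500 cells/well, Opti-MEM + 0.5% dialyzed FBS; overnight 37 °C; cpd 15-pt titration, 5 h 37 °C; CellTiter-Glo 30 min RT; luminescence read; normalised to TOAB and DMSO controls.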

[8] = qHTS assay to identify small molecule agonists of the AP-1 signaling pathway (AID 1159526; calls by dose curve)
[9] = biological target: Retinoic acid receptor RXR-alpha (Homo sapiens) (UniProt P19793); assay: qHTS assay to identify small molecule agonists of the RXR signaling pathway (AID 1159527; calls by dose curve; further: nearly all actives have a fitted effect of over 35% in size)
How it was run: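 Reporter activation is measured as beta-lactamase activity via FRET substrate cleavage (emission 460/530 nm) in HEK 293T cells expressing an RXR-alpha-driven bla construct, following 16 hr compound exposure at 37 C.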

[10] = qHTS assay to identify small molecule agonists of the RXR signaling pathway - cell viability counter screen (AID 1159529); further: series mostly up to about 77 µM; nearly all actives have a fitted effect of over 50% in size
How it was run: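 Tox21 10K compounds were tested for cytotoxicity against GeneBLAzer RXR-alpha HEK 293T cells grown in 2% charcoal-stripped FBS. Exposure lasted 16 hr at 37 C, 5% CO2; viability read by CellTiter-Glo luminescence.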

[11] = qHTS assay to identify small molecule antagonists of the vitamin D receptor (VDR) signaling pathway - cell viability counter screen (AID 743225); further: nearly all actives have a fitted effect of over 50% in size
How it was run: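 Cytotoxicity toward the VDR-bla HEK 293T line was scored by ATP-based CellTiter-Glo luminescence, read in the wells already used for the beta-lactamase readout after 16 h compound treatment under 3 nM 1-alpha,25-dihydroxyvitamin D3 stimulation.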

[12] = qHTS assay to identify small molecule antagonists of the retinoid acid receptor (RAR) signaling pathway - cell viability counter screen (AID 1159551); further: nearly all actives have a fitted effect of over 35% in size
How it was run: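 C3RL4 cells were seeded overnight at 37 C, then treated with compounds plus 1 uM (final) retinol for 6 h at 37 C. Viability was read as ATP by CellTiter-Glo luminescence after 30 min at room temperature.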

[13] = qHTS assay to identify small molecule antagonists of the retinoic acid receptor (RAR) signaling pathway (AID 1159552; further: nearly all actives have a fitted effect of over 50% in size)
How it was run: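 Overnight-plated C3RL4 reporter cells get compound, then retinol to 1 uM final; plates sit 6 hr at 37 C, 5% CO2. A luciferase reagent is added and light output recorded after 30 min at room temperature.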

[14] = qHTS assay to identify small molecule agonists of the retinoic acid receptor (RAR) signaling pathway (AID 1159553)
How it was run: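 C3RL4 cells carrying a RARE luciferase reporter were plated overnight at 37 C, then exposed to compounds in DMSO for 6 hr at 37 C and 5% CO2. Luminescence was read 30 min after luciferase reagent addition at room temperature.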

[15] = biological target: Nuclear receptor ROR-gamma (Homo sapiens) (UniProt P51449); assay: qHTS assay to identify small molecule antagonists of the retinoid-related orphan receptor gamma (ROR-gamma) signaling pathway (AID 1159521)
How it was run: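 Readout: ONE-Glo luciferase luminescence, 30 min at room temperature. System: Tet-on RORγ CHO, RORE-LUC. Sequence: compound 2 h, doxycycline 1 uM final, 16 h at 37 C.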

[16] = qHTS assay to identify small molecule antagonists of the estrogen related receptor (ERR) signaling pathway - cell viability counter screen (AID 1224818);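 further: series mostly up to about 46 µM; viability measured after 17.5 h of compound exposure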
How it was run: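 ERR reporter cells plated 6 h at 37 C/5% CO2, then compounds in DMSO pin-transferred and incubated 17.5 h at 37 C. Viability read as CellTiter-Fluor fluorescence after 30 min at 37 C.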

[17] = qHTS assay to identify small molecule antagonists of the estrogen related receptor (ERR) signaling pathway (AID 1224819)
How it was run: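 ERR reporter cells were plated at 2,000 cells/well and left 6 h at 37 C/5% CO2 before pin-tool transfer of compounds in DMSO. After 18 h at 37 C, One-Glo was added and luminescence was read 30 min later at room temperature.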

[18] = qHTS assay to identify small molecule agonists of the estrogen related receptor (ERR) signaling pathway (AID 1224820)
How it was run: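 Cells: ERR line from NTP, 2,000/well. Pre-incubation 6 h, 37 C/5% CO2. Compound (DMSO) pin transfer, 18 h 37 C. One-Glo, 30 min RT, luminescence.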

[19] = tested on: estrogen-related receptor alpha (ERRalpha) with PGC-1alpha coactivator, human; assay: qHTS assay to identify small molecule antagonists of the estrogen related receptor signaling pathway with the pleiotropic PPARgamma coactivator (PGC) (AID 1224821; calls by dose curve)
How it was run: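 Luminescent read-out (One-Glo, 30 min at room temperature) following 18 h treatment of PGC/ERR cells at 37 C with compounds delivered in DMSO. Cells had settled 6 h at 37 C/5% CO2 before dosing.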

[20] = qHTS assay to identify small molecule antagonists of the estrogen related receptor signaling pathway with the pleiotropic PPARgamma coactivator (PGC) cell viability counter screen (AID 1224822; further: series mostly up to about 46 µM)
How it was run: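 PGC/ERR cells were seeded at 2,000 cells/well, rested 6 h at 37 C/5% CO2, then given compounds in DMSO by pin tool and incubated 17.5 h at 37 C. Viability came from CellTiter-Fluor fluorescence after 30 min.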

Measured: Potency

Retinoic acid receptor RXR-alpha (Homo sapiens), sequence (P19793 whole entry, looked up): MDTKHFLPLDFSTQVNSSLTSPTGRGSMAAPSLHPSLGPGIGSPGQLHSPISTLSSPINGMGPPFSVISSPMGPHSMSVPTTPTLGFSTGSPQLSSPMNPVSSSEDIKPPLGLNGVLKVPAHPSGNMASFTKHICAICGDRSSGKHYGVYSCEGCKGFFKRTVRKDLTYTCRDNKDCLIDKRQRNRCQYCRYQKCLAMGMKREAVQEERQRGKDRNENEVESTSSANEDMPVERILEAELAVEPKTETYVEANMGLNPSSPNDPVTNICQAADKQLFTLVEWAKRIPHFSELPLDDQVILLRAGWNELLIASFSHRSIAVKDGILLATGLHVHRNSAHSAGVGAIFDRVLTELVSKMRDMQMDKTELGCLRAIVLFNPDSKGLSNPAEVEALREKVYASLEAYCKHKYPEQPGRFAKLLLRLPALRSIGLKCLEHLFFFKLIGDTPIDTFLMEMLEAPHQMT

CCN1CCCC(OC(=O)C(c2ccccc2)c2ccccc2)C1 (stereo not given)
inactive: [1] | [2] | [3] | [4] | [5] | [6] | [7] | [8] | [9] | [10]

C#CC(C)(O)CC(C)C (stereo not given)
inactive: [1] | [11] | [2] | [3] | [4] | [5] | [6] | [7] | [8] | [10] | [12] | [13] | [14]

CCCCNc1ccccc1
inactive: [1] | [2] | [3] | [4] | [5] | [6] | [15] | [7] | [8] | [10] | [13] | [14]

Nc1nc2c(ncn2CCC(CO)CO)c(=O)[nH]1
inactive: [1] | [11] | [2] | [3] | [4] | [5] | [6] | [7] | [8] | [9] | [12]

CCCCC1CCCCC(=O)O1 (stereo not given)
inactive: [1] | [11] | [2] | [3] | [4] | [5] | [6] | [15] | [7] | [8] | [10] | [12] | [13] | [14]

COc1cccc(OC)c1
inactive: [1] | [11] | [2] | [3] | [4] | [5] | [7] | [8] | [9] | [10] | [12]

N#CCc1ccccc1[N+](=O)[O-]
inactive: [1] | [11] | [2] | [3] | [4] | [15] | [7] | [8] | [9] | [13] | [14]

CC(C)[C@H](N)C(=O)OCCOCn1cnc2c(=O)[nH]c(N)nc21
inactive: [1] | [11] | [2] | [3] | [4] | [5] | [7] | [8] | [9] | [10]

CCCCOCC(C)OCC(C)O (stereo not given)
inactive: [1] | [11] | [2] | [3] | [4] | [6] | [15] | [7] | [8] | [9] | [12]

CCCc1ccccc1O
inactive: [1] | [2] | [3] | [4] | [6] | [15] | [7] | [8] | [9] | [12]

C[C@H]1O[C@@H](n2cc(F)c(=O)[nH]c2=O)[C@H](O)[C@@H]1O
inactive: [1] | [11] | [2] | [3] | [4] | [15] | [7] | [8] | [12] | [13] | [14] | [16] | [17] | [18] | [19] | [20]

CCCCCCCCCCCCCCCCCC(=O)OCCCCCCCCCCCCCC(C)C
inactive: [1] | [11] | [2] | [3] | [4] | [5] | [7] | [8] | [9] | [10] | [12]
